Compound activity as filed in PubChem.
NS1 inh: qHTS Assay for Inhibitors of Influenza NS1 Protein Function; Potency, µM (top dose mostly 46.1 µM); actives 0.4% (n = 270,000); AID 2326, 2010; also: actives are rising curves; nearly all actives have a fitted effect of over 50% in size
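A cell-based growth assay was used: compounds that relieve NS1-induced slow growth of budding yeast raise OD600. Assay medium was yeast nitrogen base with ammonium sulphate and -URA supplement, pH 6.0, with 2% galactose.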
SARS PLP yeast: qHTS of Yeast-based Assay for SARS-CoV PLP. S. cerevisiae expressing SARS-CoV PLpro, growth rescue. Potency, µM (doses to about 32.9 µM), usual class: activators. actives 0.19% (n = 330,000). AID 485353, 2010; also: nearly all actives have a fitted effect of over 55% in size
Pf growth 48h: Primary qHTS for delayed death inhibitors of the malarial parasite plastid, 48 hour incubation; P. falciparum luciferase growth in erythrocytes, 48 h; Potency, µM (top dose mostly 28.7 µM), usual class: inhibitors; actives 5.9% (n = 310,000); AID 504832, 2011; active = well fitted inhibition curve with a large enough effect; inconclusive = small, poorly fitted or top-dose-only effect, or another doubt; inactive = no such curve, though single readings can be large or run the other way
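In quantitative HTS format, infected erythrocytes bearing luciferase-reporter parasites were treated for a single generation at 37 C. Luminescence after adding detection reagent served as the growth measure.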
Pf growth 96h: Primary qHTS for delayed death inhibitors of the malarial parasite plastid, 96 hour incubation; P. falciparum luciferase reporter growth, 96 h; Potency, µM (highest dose often 28.7 µM), usual class: inhibitors; actives 6.9% (n = 320,000); active = well fitted inhibition curve with a large enough effect; inconclusive = small, poorly fitted or top-dose-only effect, or another doubt; inactive = no such curve, though single readings can be large or run the other way
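Delayed-death screen, second-generation endpoint: infected erythrocytes, 2% hematocrit, 0.05% parasitemia final; 96 hours at 37 C, 5% CO2; luciferase detection reagent; luminescence decrease equals reduced growth.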
Hits are given with their value; . = inactive; ? = inconclusive; / = no result shown; [ ] = remark or other dose. Most compounds without a hit are left out; they make up all but 10% or so of the library. Unless noted, calls follow the shape of the full dose curve.

SMILES	NS1 inh	SARS PLP yeast	Pf growth 48h	Pf growth 96h
O=C(N/N=C/c1c[nH]c2ccccc12)c1ccncc1	.	.	.	12µM
O=C(CN1CCN(C(=O)c2cccc(S(=O)(=O)N3CCCC3)c2)CC1)Nc1ccc(F)cc1	/	.	?	?
Cc1cc(C)n(-c2nnc(NC(C)(C)C)nn2)n1	.	.	.	.
C/C(=N\NC(N)=S)C12CC3CC(CC(C3)C1)C2	.	.	/	5.2µM
COc1ccc(S(=O)(=O)N2CCN(c3cnccn3)CC2)cc1OC	/	.	/	/
Cc1ccc(C(C[N+](=O)[O-])n2nc(C)cc2C)cc1 (stereo not drawn)	.	.	?	/
O=C(O)c1ccc(CNCc2ccccc2)cc1	.	/	/	/
COc1cc(CN2CCC(n3nccc3NC(=O)CCCc3ccccc3)CC2)ccc1F	?	.	?	?
CN(C)/C=N/c1c(C#N)cnn1-c1ncnc2sc(-c3ccccc3)cc12	.	.	?	10.4µM
COc1ccccc1C(=O)NCCC(=O)NCCC12CC3CC(CC(C3)C1)C2	.	.	.	.
O=C(CN1C(=O)C2C3CC(C(Br)C3Br)C2C1=O)N1CCN(Cc2ccccc2)CC1 (stereo not drawn)	.	.	?	.
COc1ccc(CCNC(=O)C(=O)Nc2ccc3c(c2)OCO3)cc1OC	.	.	.	.
Cc1ccccc1-c1cc(C(=O)NCc2ccc3c(c2)OCO3)n(CC2CC(c3cccnc3)=NO2)n1 (stereo not drawn)	/	.	?	4.1µM
Cc1cc(C)c(S(=O)(=O)c2cccc(C)c2C)c(=O)[nH]1	.	.	.	.
COc1ccc(NC(C)C(=O)Nc2cc(C(F)(F)F)ccc2N2CCOCC2)c(OC)c1 (stereo not drawn)	.	.	0.12µM	0.046µM
Cc1ccc(S(=O)(=O)N2CCOCC2)cc1NC(=O)CNc1ccccc1N1CCCC1=O	/	.	9.3µM	?
Cn1c(SCC(=O)CC(=O)Nc2ccccc2)nnc1-c1ccc(O)cc1	?	.	.	12µM
CC(C)(C)NC(=O)C(c1cccs1)N(C(=O)c1csnn1)c1cccc(F)c1 (stereo not drawn)	.	.	.	.
Cc1ccc(S(=O)(=O)CCC(=O)OCC(=O)NC2CCS(=O)(=O)C2)cc1 (stereo not drawn)	/	.	.	.
CCOc1ccc2oc(C(=O)N(C)CC(=O)Nc3ccc(OCC)c(OCC)c3)c(C)c2c1	/	.	?	12µM
CC(=O)OCC(CCn1cnc2cnc(N)nc21)COC(C)=O	/	.	.	.
NS(=O)(=O)c1ccc(CNC(=O)Cn2nc(C(F)F)cc2C(F)F)cc1	/	.	.	.
C[C@@]12C(=O)N(c3ccc(C(F)(F)F)cc3)C(=O)N1[C@@H]1c3ccccc3OC[C@@H]1[C@H]2c1ccccc1	?	.	?	4.1µM
CC(C)(C)c1csc(N/N=C/c2cccnc2)n1	.	.	13µM	?
CCC1CN(C(=O)N2CCC(C(=O)NCc3ccc(C)o3)CC2)c2ccccc2O1 (stereo not drawn)	.	.	.	9.3µM
SMILES	NS1 inh	SARS PLP yeast	Pf growth 48h	Pf growth 96h
CNC(=S)N/N=C/c1c2ccccc2c(Cl)c2ccccc12	.	.	2.6µM	10µM
COC(=O)c1ccc(CNC(=O)c2ccc(NS(=O)(=O)c3ccc4[nH]c(=O)[nH]c4c3)cc2)cc1	/	?	.	.
COc1ccc(NC(=O)CCC(=O)NCc2ccco2)c([N+](=O)[O-])c1	.	.	.	.
CSCCC(N=C1NS(=O)(=O)c2ccccc21)C(=O)N1CCCC(C(N)=O)C1 (stereo not drawn)	/	.	.	.
O=C(N/N=C(\c1ccccc1)c1cccnc1)c1ccc(O)cc1	.	.	.	.
Cc1ccccc1OC(C)C(=O)Nc1cccnc1 (stereo not drawn)	.	.	.	.
CC(C)(C)c1csc(NC(=O)c2ccccc2O)n1	.	.	.	.
COc1ccc(CCN(C)C(=S)NC(=O)c2ccc(F)cc2Cl)cc1OC	/	.	.	.
FC(F)(F)c1ccc2c(c1)N(CCCN1CCN(CCCl)CC1)c1ccccc1S2	.	.	9.3µM	/
COC(=O)CNC(=O)CSc1nc(N)cc(=O)[nH]1	.	.	.	/
OC(CN1C2=NCCCN2c2ccccc21)c1ccc(Cl)cc1 (stereo not drawn)	.	.	/	.
C[C@@H]1O[C@H](OC2[C@@H](O)[C@H](O)C(O)[C@H](O)[C@H]2O)[C@@H](N)C[C@@H]1N=C(N)C(=O)O (stereo partly drawn)	.	/	/	/
O=C(NNC(=O)C1[C@H]2CCCC[C@@H]12)NC1CCCCC1 (stereo partly drawn)	.	.	.	.
Cc1[nH]n(-c2cccc([N+](=O)[O-])c2)c(=O)c1-c1ccccc1	/	.	?	13.1µM
COc1ccc(-c2nc(CSCC(=O)NCC3CCCO3)c(C)o2)cc1OC (stereo not drawn)	.	.	.	15µM
O=C(CN1C2=NCCCN2c2ccccc21)c1ccc(Cl)cc1Cl	.	.	0.37µM	.
COC(=O)c1sc2nc(-c3ccccc3)nc(N3CCN(C)CC3)c2c1C	.	.	3.7µM	/
CCN(CC)CCCNC(=O)C1CCC(CNS(=O)(=O)c2ccc(Cl)cc2)CC1 (stereo not drawn)	.	.	.	.
COc1ccc(-c2cc(C(F)(F)F)nc(N3CCCCCC3)n2)cc1	.	.	.	.
COc1ccccc1CNC(=O)C(CCSC)NS(=O)(=O)c1ccc2c(c1)oc(=O)n2C (stereo not drawn)	.	.	.	2.1µM
Cc1cccc(NC(=O)CSc2nc3[nH]ncc3c(=O)n2-c2ccccc2)c1	?	.	.	7.4µM
COc1ccc(C2C=C(c3ccccc3)Nc3ncnn32)cc1 (stereo not drawn)	.	.	?	.
Cc1ccc(SCC(=O)Nc2cccc(NC(=O)c3ccco3)c2)cc1	.	.	?	.
CCCc1cc(=O)oc2cc(C)cc(OCC(=O)N[C@@H](CSCc3ccccc3)C(=O)O)c12	?	.	?	.
O=C(N/N=C/c1ccccn1)c1ccc(Cl)cc1	.	.	15µM	.
SMILES	NS1 inh	SARS PLP yeast	Pf growth 48h	Pf growth 96h
C=CCN=C1SC(C)C(=O)N1S(=O)(=O)c1ccccc1 (stereo not drawn)	?	.	.	7.4µM
Cc1sc(N/N=C/c2cccnc2)nc1-c1ccc(Cl)cc1	.	.	13µM	.
COc1ccc(C2CC(c3cccs3)=NN2C(=O)CSC2=NCCS2)cc1 (stereo not drawn)	.	.	?	?
CN1CCN(c2nc(-c3ccccc3)nc(-c3ccccc3)c2C#N)CC1	.	.	?	?
COc1cccc(OCCNC(=O)c2cc([N+](=O)[O-])cc([N+](=O)[O-])c2)c1	/	.	?	.
CC1(C)OC(=O)N(c2ccccc2)C12C=Cc1c(ccc3ccccc13)O2 (stereo not drawn)	.	.	13µM	.
COc1ccc(OCC(=O)C2CC2)c(C#N)c1	.	.	1.85µM	.
O=C1c2ccccc2C(=O)c2c1ccc1c(=O)n(-c3ccccc3)[nH]c21	.	.	.	.
Cc1[nH]n(-c2cccc(Cl)c2)c(=O)c1-c1ccccc1	.	.	/	5.86µM
CCc1nc(SCC(=O)NNC(=O)C(C)C)c2ccccc2n1	.	.	?	12µM
C(=N\Nc1nc(-c2ccccc2)cs1)/c1cccnc1	.	.	?	?
CCCOc1ccc(C2Nc3cccc4cccc(c34)N2)cc1	.	.	?	?
CC(OC(=O)c1cccc(S(=O)(=O)N2CCCC2)c1)C(=O)NC1CCCCC1C (stereo not drawn)	/	.	?	.
